Shown are actives, neighbours in structure and some others; about 6.6% of the full set was active somewhere.
BoNT-F LC inh = BoNT/F light chain protease inhibitors, primary screen, biochemical, flow cytometry, MLPCN library | Multiplex microsphere protease cleavage assay | inhibition, % at 10 µM | 360,000 compounds, 0.22% hits; in the data active = inhibition above about 35%, passing the limit was not always enough; inconclusive = no clear call, values can overlap the other calls; note: plate controls were buffer without enzyme for full effect and enzyme alone for no effect
BoNT A protease = BoNT/A light chain protease inhibitors, primary screen, biochemical, flow cytometry, MLPCN library; Botulinum neurotoxin type A light chain protease (Clostridium botulinum A str. ATCC 3502); inhibition, % at 10 µM; AID 588499, 2011; 360,000 compounds, 0.17% hits; multiplex microsphere protease substrate cleavage; note: plate controls were buffer without enzyme for full effect and enzyme alone for no effect
Mtb FBA inh = Mtb FBA enzyme inhibitors, primary screen, biochemical, fluorescence, strain H37Rv | Fructose-bisphosphate aldolase (Mycobacterium tuberculosis (strain ATCC 25618 / H37Rv)), … | purified M. tuberculosis FBA, fluorescence read-out | inhibition, % at 1 µM | 360,000 compounds, 2.3% hits; in the data active = inhibition above about 27%;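 note: 0% = vehicle and 100% = reference inhibitor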
Target sequence (P9WQA3 whole entry, looked up): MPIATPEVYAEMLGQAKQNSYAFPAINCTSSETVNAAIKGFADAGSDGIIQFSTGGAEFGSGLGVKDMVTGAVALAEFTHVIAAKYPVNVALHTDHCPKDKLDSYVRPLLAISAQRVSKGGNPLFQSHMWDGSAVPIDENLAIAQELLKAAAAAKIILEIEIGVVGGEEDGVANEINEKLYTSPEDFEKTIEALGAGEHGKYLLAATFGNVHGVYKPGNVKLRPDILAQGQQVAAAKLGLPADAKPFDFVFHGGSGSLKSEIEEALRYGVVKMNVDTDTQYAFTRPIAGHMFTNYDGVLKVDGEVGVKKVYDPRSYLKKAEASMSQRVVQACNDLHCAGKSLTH
Anthrax LF inh2 = Bacillus anthracis LF protease inhibitors, primary screen, biochemical, multiplex microsphere, MLPCN library; Lethal factor (Bacillus anthracis), P15917; multiplex microsphere protease cleavage assay; inhibition, % at 10 µM; 360,000 compounds, 0.12% hits; note: plate controls were buffer without enzyme for full effect and enzyme alone for no effect
Bead autofluor = flagged as autofluorescent in microsphere protease counterscreen; compound autofluorescence counterscreen, microsphere flow cytometry; active compounds read high; fluorescence intensity (concentration not given with the values); 360,000 compounds, 3.1% hits; in the data active = fluorescence intensity above about 16000; inconclusive = no clear call, values can overlap the other calls
GDH-TPI counter = GDH-TPI coupling enzyme inhibitors, primary screen, artefact control for M. tuberculosis FBA inhibitor project, biochemical, absorbance, full deck | GDH-TPI coupled enzyme counterscreen, NADH absorbance | inhibition, % at 4.8 µM | 360,000 compounds, 1.2% hits | AID 588335, 2011; in the data active = inhibition above about 30%;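 note: 0% = DMSO wells and 100% = wells lacking the enzyme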
Numbers without * were called inactive; ? = inconclusive; . = no result given; + = active, no number. Cut-off read from the data, not from the text of the source, unless noted: active = inhibition above about 30%; inconclusive = no clear call, values can overlap the other calls; inactive = below that.

SMILES	BoNT-F LC inh	BoNT A protease	Mtb FBA inh	Anthrax LF inh2	Bead autofluor	GDH-TPI counter
COCCNC(=O)Cc1c(C)c2cc3c(cc2oc1=O)OC(C)(C)CC3	-14	-1	165*	-6	2964	16
S=C1NCN(Cc2cccnc2)CN1	35*	1	0	?	3668	1
COc1ccc(NC(=O)N2CCN(C(=O)Nc3ccc(OC)cc3)CC2)cc1	-2	0	2	-5	3399	16
CCNC(=O)C12CCC(C)(C(=O)O1)C2(C)C (stereo not drawn)	-5	0	2	-2	4487	-1
CCOC(=O)C(NC(=O)c1ccccc1)=C1C=C(C)OC(C)=C1	8	0	-3	6	2415	42*
O=C(NCCC1=CCCCC1)C(=O)NCc1ccccc1Cl	-5	?	-1	1	16906*	9
CCc1nnc(NC(=O)CSc2nnc3scc(-c4ccc(C)cc4)n23)s1	-1	-2	-1	0	21013*	3
COc1cc(OC)cc(C(=O)N2CCN(C3CCCCC3)CC2)c1	5	-1	0	-3	3788	9
Cc1ccc(C(C)C)cc1OCC(=O)Nc1ccc(N2CCCCC2)cc1	-4	9	1	-5	?	7
CC(=O)N1CCc2cc(S(=O)(=O)NC(CC(C)C)C(=O)N3CCn4c3nc3ccccc34)ccc21 (stereo not drawn)	-2	1	-1	1	21252*	-1
Cc1ccc(S(=O)(=O)Nc2cc3c(cc2N2CCOCC2)n(C)c(=O)c(=O)n3C)cc1	-2	-1	3	5	5497	32*
CCC1(C)Cc2ccccc2-c2nc(NCCCO)n(-c3ccccc3)c(=O)c21 (stereo not drawn)	-10	-1	+	-20	?	12
OCCN(Cc1ccccc1)Cc1cccc(F)c1	0	-1	0	1	20011*	3
COc1cccc2cc(-c3nc4ccccc4[nH]3)c(=O)oc12	-8	-2	2	-15	3612	31*
CS(=O)(=O)c1ccc2nc(NC(=O)c3ccccc3Cl)sc2c1	-12	-5	-1	8	3905	19
CN1CCc2c(sc3c2C(=O)NC(c2cccc(OC(=O)c4cccs4)c2)N3)C1 (stereo not drawn)	-50	5	4	-22	4489	14
COc1ccc(C(=O)NC2(C(F)(F)F)N=C3SCCN3C2=O)cc1 (stereo not drawn)	-6	1	3	-7	9638	5
Cc1cccc(C)c1Nc1nnc(SCc2cc([N+](=O)[O-])cc3c2OCOC3)s1	15	15	3	-4	16667*	11
Cn1c(SCC(=O)Nc2cccnc2)nnc1-c1ccccc1F	-8	-1	-2	-8	3956	-3
CNC(=O)C[C@H]1C(=O)N(Cc2ccccc2)C[C@@H]1Cc1ccccc1	0	0	1	2	3632	1
CCOC(=O)N1CCN(C(=O)c2cc3c(s2)-c2c(C)cccc2OC3)CC1	1	0	143*	-2	5020	21
CCC(C)(C)NC(=O)c1ccc(Sc2nncn2C)c([N+](=O)[O-])c1	-7	-1	3	-6	9524	16
CCCSc1nc2c(c(=O)[nH]c(=O)n2C)n1Cc1ccccc1	-3	-3	0	12	4071	5
CCOC(=O)c1ccc(NC(=O)Nn2cnnc2)cc1	0	-2	3	3	6519	0
CCOc1cc(/C=C2/SC(=S)N(CC(=O)O)C2=O)ccc1OC(=O)c1cccs1	-4	0	3	-1	3694	41*
SMILES	BoNT-F LC inh	BoNT A protease	Mtb FBA inh	Anthrax LF inh2	Bead autofluor	GDH-TPI counter
Cc1cc(C)nc(NS(=O)(=O)c2ccc(N/C=C/C(=O)c3ccc(Cl)cc3)cc2)n1	-6	1	1	-4	2566	32*
CCOC(=O)C(=Nc1ccc(Cl)cc1)NO	0	0	4	-1	2547	-1
CCOC(=O)c1[nH]c2ccc(F)cc2c1NC(=O)Nc1ccccc1OC	-3	0	-3	2	2462	1
COC(=O)c1cccn(CC(=O)c2ccc(Cl)cc2)c1=O	2	0	-1	-4	3256	6
CN1CCN(c2ncnc3c2ncn3[C@H]2CN(Cc3ccco3)C[C@@H](CO)O2)CC1	4	1	-1	1	3732	8
CC1(C)CC(=O)C2=C(C1)N(Cc1ccco1)C(=O)C2(NC(=O)c1cccnc1)C(F)(F)F (stereo not drawn)	-1	?	0	-3	20736*	-10
COC(=O)c1ccccc1OP1(=O)COc2ccccc2OC1	-3	?	4	-1	22712*	6
COc1cc(OC)cc(C(=O)NC2CCN(Cc3nnnn3Cc3cccs3)CC2)c1	-5	-7	1	-2	25214*	-16
CN=Cc1c(NC)nc2c(C)cccn2c1=O	-1	0	13	-2	2630	13
O=C(O)c1ccccc1N1C(=O)c2cccc3cccc(c23)C1=O	-13	-3	-1	13	4538	12
CCC(=O)Nc1nonc1-c1nc2ccccc2n1Cc1ccc(Cl)c(Cl)c1	2	-1	.	-5	5464	.
COCCCNC(=O)c1cc(C)nc2ccc(F)cc12	2	1	-1	-5	21925*	3
C=CCNC(=O)CCNS(=O)(=O)c1ccc(Br)cc1	0	2	-6	-5	22875*	-3
CCOC(=O)C(C)NC(=O)CCc1nnc2ccc(N3CCC(C)CC3)nn12 (stereo not drawn)	37*	2	-5	-1	4017	-6
O=C(Nc1ccncc1)Nc1cccc(C(F)(F)F)c1	1	-2	1	-2	4593	11
O/N=C\c1ccccc1Oc1ccc(F)cc1	-4	1	-5	-3	4268	-8
CC(=O)N1c2ccccc2NC2=C(C(=O)CCC2)C1c1cccnc1 (stereo not drawn)	-4	-1	-1	1	3424	28
C/C(=N\NC(=O)c1ccc2ccccc2c1)c1cccs1	-4	2	0	-1	5096	10
COc1cccc(-c2nc(CCl)cs2)c1OC	-4	0	15	-1	4244	1

Screening data as filed in PubChem.
